Reference: PubChem BioAssay (NCATS)
Results filed as inconclusive are left out. Unless noted, the call rests on the fitted dose curve; in most records, active means well fitted curve in either direction with a large enough effect (not every such curve was filed as active); inconclusive means small, poorly fitted or top-dose-only effect, or another doubt; inactive means flat fitted curve, though single readings scatter.

Columns and labels:
[1] = AP1 Signaling Pathway (AID 357); conditions: ME-180 AP-1-bla reporter, EGF-induced, beta-lactamase ratio, 5 h; at 17.2 µM (top of the series) unless noted;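 further: ME-180 reporter cells stimulated with EGF at its EC50 level; on the % scale 0 is the no-effect control and ±100 the full control effect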
Procedure, shortened: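 AP-1-bla ME-180 cells, Opti-MEM + 0.5% dialyzed FBS, plated overnight 37 °C. Cpd titration + EC50 EGF, 5 h 37 °C. CCF4 2.5 h RT; ex 405, em 460/530 ratio → %activity, AC50.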

[2] = NFAT Signaling Pathway (AID 444); conditions: Jurkat NFAT-bla M1, carbachol, beta-lactamase ratio, 5 h; at 17.2 µM (top of the series) unless noted;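 further: carbachol stimulus at about its EC50 of 1 µM final; on the % scale 0 is the no-effect control and ±100 the full control effect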
Procedure, shortened: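 Jurkat cells carrying an NFAT-driven β-lactamase reporter and co-transfected muscarinic M1 receptor were treated with compound plus carbachol (1 uM final, an EC50 level) for 5 h at 37 °C. CCF4 loading followed for 1 h at RT; 460/530 nm ratio gave %activity.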

[3] = Stat Signaling Pathway (AID 446); conditions: ME-180 SIE beta-lactamase reporter, IL-6 stimulated, 5 h; at 17.2 µM (top of the series) unless noted;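 further: ME-180 cervical cancer cells given 40 pM IL-6 alongside compound; SIE-controlled beta-lactamase reporter measured as 460/530 nm FRET emission ratio; on the % scale 0 is the no-effect control and ±100 the full control effect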
Procedure, shortened: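 Screening format detects activators and inhibitors alike: ME-180 SIE-bla cells stimulated at 40 pM IL-6 for 5 hrs with compound, then dual-emission beta-lactamase read at 405 nm excitation.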

[4] = target: Glucocorticoid receptor (Homo sapiens) (UniProt P04150); assay: GR-GFP Redistribution (AID 450;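 active means compounds whose dose series gives a full or clear partial fitted curve of increased nuclear translocation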; further: potency means the concentration at half of the fitted maximal effect)
Glucocorticoid receptor (Homo sapiens), sequence (P04150 whole entry, looked up): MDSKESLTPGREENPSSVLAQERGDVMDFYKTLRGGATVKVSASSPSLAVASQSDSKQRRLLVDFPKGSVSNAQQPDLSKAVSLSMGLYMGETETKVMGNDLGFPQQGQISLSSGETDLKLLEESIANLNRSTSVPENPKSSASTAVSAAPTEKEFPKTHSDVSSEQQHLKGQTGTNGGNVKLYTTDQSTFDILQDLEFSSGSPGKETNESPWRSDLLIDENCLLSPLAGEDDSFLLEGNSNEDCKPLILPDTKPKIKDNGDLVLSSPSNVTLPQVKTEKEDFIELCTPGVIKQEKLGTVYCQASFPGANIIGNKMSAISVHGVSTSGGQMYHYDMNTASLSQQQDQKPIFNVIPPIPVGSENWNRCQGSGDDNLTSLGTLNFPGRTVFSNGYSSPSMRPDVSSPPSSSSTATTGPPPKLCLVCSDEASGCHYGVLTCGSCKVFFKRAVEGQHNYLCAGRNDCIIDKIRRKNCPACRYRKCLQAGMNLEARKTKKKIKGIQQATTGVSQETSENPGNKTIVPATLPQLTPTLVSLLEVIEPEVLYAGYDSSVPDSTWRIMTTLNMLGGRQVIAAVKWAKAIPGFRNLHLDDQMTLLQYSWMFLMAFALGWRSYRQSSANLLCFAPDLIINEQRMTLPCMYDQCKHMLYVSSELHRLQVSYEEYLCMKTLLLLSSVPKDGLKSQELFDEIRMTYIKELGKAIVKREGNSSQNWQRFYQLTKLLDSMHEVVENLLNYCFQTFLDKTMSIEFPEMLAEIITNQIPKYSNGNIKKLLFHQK

CCOC(=O)c1cc(C)n(-c2ccc(OC)c(OC)c2)c1C
inactive: activity change, negative = inhibition [1] -17.8% | activity change, negative = inhibition [2] -1.46% | activity, negative = inhibition [3] -14.1% | Potency [4] > 20.6 µM

c1csc(-c2nn3c(C4CCCCC4)nnc3s2)c1
inactive: activity change, negative = inhibition [1] -6.89% | activity change, negative = inhibition [2] -19.6% | activity, negative = inhibition [3] 20.7% | Potency [4] > 20.6 µM

CC1(C)Cc2c(sc3nc4n(c(=N)c23)CCC4)CO1
inactive: activity change, negative = inhibition [1] -5.14% | activity change, negative = inhibition [2] -4.64% | activity, negative = inhibition [3] 4.33% | Potency [4] > 20.6 µM

O=S(=O)(O)c1nc2ccccc2n1Cc1ccc(Cl)cc1Cl
inactive: activity change, negative = inhibition [1] 18.6% | activity change, negative = inhibition [2] 7.47% | activity, negative = inhibition [3] -9% | Potency [4] > 20.6 µM

Cn1c(=O)c2c(nc(NCc3ccc4c(c3)OCO4)n2Cc2ccccc2)n(C)c1=O
inactive: activity change, negative = inhibition [1] -13.1% | activity change, negative = inhibition [2] 6.4% | activity, negative = inhibition [3] -25% | Potency [4] > 20.6 µM

CC(=O)C(=[N+]=[N-])C(=O)NCc1ccccc1
inactive: activity change, negative = inhibition [1] 7.12% | activity change, negative = inhibition [2] -14.9% | activity, negative = inhibition [3] 1.88% | Potency [4] > 20.6 µM

CCOC(=O)N1CCN(/C=C(\C#N)c2nc3ccccc3s2)CC1
inactive: activity change, negative = inhibition [1] -15.9% | activity change, negative = inhibition [2] 13.1% | activity, negative = inhibition [3] -10% | Potency [4] > 20.6 µM

Cc1ccc(-c2nn(CCC(=O)NCC3CCCO3)c(=O)c3ccccc23)cc1 (centres undefined)
inactive: activity change, negative = inhibition [1] -6.92% | activity change, negative = inhibition [2] -7.06% | activity, negative = inhibition [3] 4.3% | Potency [4] > 20.6 µM

CC(=O)/C(C#N)=C1\NC(=O)C(Cc2ccccc2Cl)S1 (centres undefined)
inactive: activity change, negative = inhibition [1] 8.76% | activity change, negative = inhibition [2] -3.03% | activity, negative = inhibition [3] -6.04% | Potency [4] > 20.6 µM

CN1CCN(Cc2c(O)c(Cl)cc3c(-c4ccccc4)cc(=O)oc23)CC1
inactive: activity change, negative = inhibition [1] -17.1% | activity change, negative = inhibition [2] -1.47% | activity, negative = inhibition [3] -7.42% | Potency [4] > 20.6 µM

Cc1cccc(OCC(=O)N2CCC(N3CCOCC3)CC2)c1
inactive: activity change, negative = inhibition [1] -0.218% | activity change, negative = inhibition [2] 6.61% | activity, negative = inhibition [3] 2.76% | Potency [4] > 20.6 µM

COC(=O)C(NC(C)=O)(Nc1ccccn1)C(F)(F)F (centres undefined)
inactive: activity change, negative = inhibition [1] -1.38% | activity change, negative = inhibition [2] 5.18% | activity, negative = inhibition [3] 0.0282% | Potency [4] > 20.6 µM

Cc1cc(C)n(C(=O)CSc2nc3ccccc3o2)n1
inactive: activity change, negative = inhibition [1] 13.4% | activity change, negative = inhibition [2] -4.76% | activity, negative = inhibition [3] 2.26% | Potency [4] > 20.6 µM

COCCCNC(=O)C(C#N)c1nc2ccccc2nc1N1CCCC1 (centres undefined)
inactive: activity change, negative = inhibition [1] 5.84% | activity change, negative = inhibition [2] 8.15% | activity, negative = inhibition [3] 20.8% | Potency [4] > 20.6 µM

COc1ccc(C2/C(=C(/O)c3ccccc3)C(=O)C(=O)N2c2ncccn2)cc1OC (centres undefined)
inactive: activity change, negative = inhibition [1] -3.2% | activity change, negative = inhibition [2] -4.09% | activity, negative = inhibition [3] -0.726% | Potency [4] > 20.6 µM

CCCCNC(=O)N1CCOCCOCCN(C(=O)NCCCC)CCOCC1
inactive: activity change, negative = inhibition [1] -5.59% | activity change, negative = inhibition [2] 4.17% | activity, negative = inhibition [3] 5.68% | Potency [4] > 20.6 µM

Brc1ccc(-c2cnnc(N3CCCC3)n2)cc1
inactive: activity change, negative = inhibition [1] -13.4% | activity change, negative = inhibition [2] 0.485% | activity, negative = inhibition [3] 6.79% | Potency [4] > 20.6 µM

CC(Sc1nc(N2CCCCC2)c2c(c1C#N)CCCC2)C(=O)O (centres undefined)
inactive: activity change, negative = inhibition [1] -9.35% | activity change, negative = inhibition [2] -2.56% | activity, negative = inhibition [3] -20.5% | Potency [4] > 20.6 µM

COc1cc(C)nc(Oc2ccc(=O)[nH]n2)n1
inactive: activity change, negative = inhibition [1] 16.4% | activity change, negative = inhibition [2] -26.6% | activity, negative = inhibition [3] 13.6% | Potency [4] > 20.6 µM

COc1cc(C2C(C(=O)c3cccs3)=C(O)C(=O)N2c2cc(C)on2)ccc1O (centres undefined)
inactive: activity change, negative = inhibition [1] -2.96% | activity change, negative = inhibition [2] 0.425% | activity, negative = inhibition [3] -6.54% | Potency [4] > 20.6 µM

Cc1nnc2n(-c3ccccc3)c(=O)c3c4c(sc3n12)COC(C)(C)C4
inactive: activity change, negative = inhibition [1] 4.08% | activity change, negative = inhibition [2] -10.7% | activity, negative = inhibition [3] -0.141% | Potency [4] > 20.6 µM

Cc1cc(=O)oc(C)c1C(=O)NCC1CCCO1 (centres undefined)
inactive: activity change, negative = inhibition [1] 2.9% | activity change, negative = inhibition [2] -0.802% | activity, negative = inhibition [3] 1.38% | Potency [4] > 20.6 µM

COC(=O)CN(c1cc(OC)ccc1OC)S(=O)(=O)c1ccc(OC)c(OC)c1
inactive: activity change, negative = inhibition [1] -25.5% | activity change, negative = inhibition [2] 4.34% | activity, negative = inhibition [3] -5.92% | Potency [4] > 20.6 µM

O=C1C=C(O)CC(c2ccc(Cl)c(Cl)c2)C1 (centres undefined)
inactive: activity change, negative = inhibition [1] 7.55% | activity change, negative = inhibition [2] -10.9% | activity, negative = inhibition [3] -4.42% | Potency [4] > 20.6 µM

CC1CC(C(F)(F)F)n2ncnc2N1 (centres undefined)
inactive: activity change, negative = inhibition [1] 5.99% | activity change, negative = inhibition [2] -3.22% | activity, negative = inhibition [3] 12.9% | Potency [4] > 20.6 µM

CC(C)NCc1c(O)c(Br)cc2oc3c(c12)CCCC3
inactive: activity change, negative = inhibition [1] 28.5% | activity change, negative = inhibition [2] 0.46% | activity, negative = inhibition [3] 5.85% | Potency [4] > 20.6 µM
